# Laboratory results taken from the supplement of paper PMC4022240.
# ± gives the standard deviation.
# T1: HaloTag-ATRX ADD domain (163-292)
# T1 chain: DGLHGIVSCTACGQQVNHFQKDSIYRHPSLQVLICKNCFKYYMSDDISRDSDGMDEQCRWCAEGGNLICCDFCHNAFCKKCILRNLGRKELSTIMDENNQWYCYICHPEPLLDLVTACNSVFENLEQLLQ
# Key:
# Test in all cases: peptide microarray binding signal (635 nm), min-max normalized on array (fraction of array maximum); higher = stronger binding
# Conditions in all cases: peptide region: H3 11-23
# [1] = molecular target: T1, HaloTag-ATRX ADD domain (163-292)
# In short: (§1)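 For each library, binding signal was taken as the triplicate-spot mean intensity and then min-max scaled. Spots of histone 13-mer peptide–cellulose conjugates on nitrocellulose, printed in triplicate with a Cy3 tracer, were probed for 1 h at 4°C with either biotin-labelled HaloTag reader fusions (10 nM to 1 μM) and streptavidin-Alexa Fluor 647 or rabbit histone antibodies (1:10,000 to 1:2,000) and anti-rabbit Alexa 647. Readout at 635 nm came from an Axon GenePix 4000B.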
# [2] = molecular target: HaloTag-ING2 PHD (mouse Ing2 200-280)
# In short: as §1
# [3] = molecular target: anti-H3K4me3 antibody ab8580
# In short: as §1
# [4] = molecular target: anti-H3K9me3 antibody ab8898
# In short: as §1
# [5] = peptide modifications: H3K14me3 H3K18me3, binder concentration: 1:2,000 dilution
# [6] = peptide modifications: H3K14me3 H3K18me3, binder concentration: 1:10,000 dilution
# [7] = peptide modifications: H3K14me2 H3R17cit, binder concentration: 1:2,000 dilution
# [8] = peptide modifications: H3K14me2 H3R17cit, binder concentration: 1:10,000 dilution
# [9] = peptide modifications: H3K18ac, binder concentration: 1:2,000 dilution
# [10] = peptide modifications: H3K18ac, binder concentration: 1:10,000 dilution
# [11] = peptide modifications: H3K14me3 H3R17cit, binder concentration: 1:2,000 dilution
# [12] = peptide modifications: H3K14me3 H3R17cit, binder concentration: 1:10,000 dilution
# [13] = peptide modifications: H3K14me2 H3R17me2s, binder concentration: 1:2,000 dilution
# [14] = peptide modifications: H3K14me2 H3R17me2s, binder concentration: 1:10,000 dilution
# [15] = peptide modifications: H3K14me3 H3K18me2, binder concentration: 1:2,000 dilution
# [16] = peptide modifications: H3K14me3 H3K18me2, binder concentration: 1:10,000 dilution
# [17] = peptide modifications: H3K18me2, binder concentration: 1:2,000 dilution
# [18] = peptide modifications: H3K18me2, binder concentration: 1:10,000 dilution
# [19] = peptide modifications: H3K14me3 H3K18me1, binder concentration: 1:2,000 dilution
# [20] = peptide modifications: H3K14me3 H3K18me1, binder concentration: 1:10,000 dilution
# [21] = peptide modifications: H3K18me1, binder concentration: 1:2,000 dilution
# [22] = peptide modifications: H3K18me1, binder concentration: 1:10,000 dilution
# [23] = peptide modifications: H3K14me3 H3R17me2s, binder concentration: 1:2,000 dilution
# [24] = peptide modifications: H3K14me3 H3R17me2s, binder concentration: 1:10,000 dilution
binder,measurement,setting,value
TGGKAPRKQLATK [H3 11-23 T G G Kme3 A P R Kme3 Q L A T K],peptide microarray binding signal,"[1]; peptide modifications: H3K14me3 H3K18me3, binder concentration: 50 nM",0.00652 ± 5.7e-05
same,peptide microarray binding signal,"[1]; peptide modifications: H3K14me3 H3K18me3, binder concentration: 500 nM",0.00876 ± 0.00042
same,peptide microarray binding signal,"[2]; peptide modifications: H3K14me3 H3K18me3, binder concentration: 10 nM",0.00865 ± 0.0015
same,peptide microarray binding signal,"[2]; peptide modifications: H3K14me3 H3K18me3, binder concentration: 100 nM",0.0149 ± 0.0019
same,peptide microarray binding signal,[3]; [5],0.45 ± 0.069
same,peptide microarray binding signal,[3]; [6],0.408 ± 0.048
same,peptide microarray binding signal,[4]; [5],0.18 ± 0.013
same,peptide microarray binding signal,[4]; [6],0.0505 ± 0.0048
TGGKAPRKQLATK [H3 11-23 T G G Kme2 A P Rcit K Q L A T K],peptide microarray binding signal,"[1]; peptide modifications: H3K14me2 H3R17cit, binder concentration: 50 nM",0.00455 ± 0.00063
same,peptide microarray binding signal,"[1]; peptide modifications: H3K14me2 H3R17cit, binder concentration: 500 nM",0.0129 ± 0.0034
same,peptide microarray binding signal,"[2]; peptide modifications: H3K14me2 H3R17cit, binder concentration: 10 nM",0.0106 ± 0.0018
same,peptide microarray binding signal,"[2]; peptide modifications: H3K14me2 H3R17cit, binder concentration: 100 nM",0.0185 ± 0.002
same,peptide microarray binding signal,[3]; [7],0.00051 ± 4e-05
same,peptide microarray binding signal,[3]; [8],0.0016 ± 4.6e-05
same,peptide microarray binding signal,[4]; [7],0.00488 ± 0.0014
same,peptide microarray binding signal,[4]; [8],0.00398 ± 0.00058
TGGKAPRKQLATK [H3 11-23 T G G K A P R Kac Q L A T K],peptide microarray binding signal,"[1]; peptide modifications: H3K18ac, binder concentration: 50 nM",0.00715 ± 0.00076
same,peptide microarray binding signal,"[1]; peptide modifications: H3K18ac, binder concentration: 500 nM",0.023 ± 0.014
same,peptide microarray binding signal,"[2]; peptide modifications: H3K18ac, binder concentration: 10 nM",0.0127 ± 0.0019
same,peptide microarray binding signal,"[2]; peptide modifications: H3K18ac, binder concentration: 100 nM",0.0351 ± 0.016
same,peptide microarray binding signal,[3]; [9],0.00259 ± 0.002
same,peptide microarray binding signal,[3]; [10],0.00462 ± 0.00058
same,peptide microarray binding signal,[4]; [9],0.00184 ± 8.2e-05
same,peptide microarray binding signal,[4]; [10],0.00173 ± 8.8e-05
TGGKAPRKQLATK [H3 11-23 T G G Kme3 A P Rcit K Q L A T K],peptide microarray binding signal,"[1]; peptide modifications: H3K14me3 H3R17cit, binder concentration: 50 nM",0.00273 ± 3.1e-05
same,peptide microarray binding signal,"[1]; peptide modifications: H3K14me3 H3R17cit, binder concentration: 500 nM",0.003095 ± 2.4e-05
same,peptide microarray binding signal,"[2]; peptide modifications: H3K14me3 H3R17cit, binder concentration: 10 nM",0.00603 ± 0.00019
same,peptide microarray binding signal,"[2]; peptide modifications: H3K14me3 H3R17cit, binder concentration: 100 nM",0.00709 ± 0.00015
same,peptide microarray binding signal,[3]; [11],0.00325 ± 7.6e-05
same,peptide microarray binding signal,[3]; [12],0.00257 ± 6e-05
same,peptide microarray binding signal,[4]; [11],0.00877 ± 0.0011
same,peptide microarray binding signal,[4]; [12],0.00519 ± 0.00016
TGGKAPRKQLATK [H3 11-23 T G G Kme2 A P Rme2s K Q L A T K],peptide microarray binding signal,"[1]; peptide modifications: H3K14me2 H3R17me2s, binder concentration: 50 nM",0.00489 ± 0.00015
same,peptide microarray binding signal,"[1]; peptide modifications: H3K14me2 H3R17me2s, binder concentration: 500 nM",0.0177 ± 0.0016
same,peptide microarray binding signal,"[2]; peptide modifications: H3K14me2 H3R17me2s, binder concentration: 10 nM",0.0129 ± 0.0031
same,peptide microarray binding signal,"[2]; peptide modifications: H3K14me2 H3R17me2s, binder concentration: 100 nM",0.00964 ± 0.0051
same,peptide microarray binding signal,[3]; [13],0.00034 ± 1e-05
same,peptide microarray binding signal,[3]; [14],0.0123 ± 0.0055
same,peptide microarray binding signal,[4]; [13],0.00669 ± 0.0021
same,peptide microarray binding signal,[4]; [14],0.00726 ± 0.0002
TGGKAPRKQLATK [H3 11-23 T G G Kme3 A P R Kme2 Q L A T K],peptide microarray binding signal,"[1]; peptide modifications: H3K14me3 H3K18me2, binder concentration: 50 nM",0.0154 ± 0.00095
same,peptide microarray binding signal,"[1]; peptide modifications: H3K14me3 H3K18me2, binder concentration: 500 nM",0.00933 ± 0.00068
same,peptide microarray binding signal,"[2]; peptide modifications: H3K14me3 H3K18me2, binder concentration: 10 nM",0.0107 ± 0.0026
same,peptide microarray binding signal,"[2]; peptide modifications: H3K14me3 H3K18me2, binder concentration: 100 nM",0.0194 ± 0.008
same,peptide microarray binding signal,[3]; [15],0.0408 ± 0.02
same,peptide microarray binding signal,[3]; [16],0.0276 ± 0.0038
same,peptide microarray binding signal,[4]; [15],0.0775 ± 0.0048
same,peptide microarray binding signal,[4]; [16],0.0328 ± 0.0026
TGGKAPRKQLATK [H3 11-23 T G G K A P R Kme2 Q L A T K],peptide microarray binding signal,"[1]; peptide modifications: H3K18me2, binder concentration: 50 nM",0.00558 ± 0.00014
same,peptide microarray binding signal,"[1]; peptide modifications: H3K18me2, binder concentration: 500 nM",0.0142 ± 0.0013
same,peptide microarray binding signal,"[2]; peptide modifications: H3K18me2, binder concentration: 10 nM",0.004595 ± 2.3e-05
same,peptide microarray binding signal,"[2]; peptide modifications: H3K18me2, binder concentration: 100 nM",0.0225 ± 0.0074
same,peptide microarray binding signal,[3]; [17],0.00421 ± 0.00019
same,peptide microarray binding signal,[3]; [18],0.001541 ± 1.5e-05
same,peptide microarray binding signal,[4]; [17],0.00397 ± 0.00076
same,peptide microarray binding signal,[4]; [18],0.00231 ± 4.2e-05
TGGKAPRKQLATK [H3 11-23 T G G Kme3 A P R Kme Q L A T K],peptide microarray binding signal,"[1]; peptide modifications: H3K14me3 H3K18me1, binder concentration: 50 nM",0.00624 ± 0.00027
same,peptide microarray binding signal,"[1]; peptide modifications: H3K14me3 H3K18me1, binder concentration: 500 nM",0.0127 ± 0.00063
same,peptide microarray binding signal,"[2]; peptide modifications: H3K14me3 H3K18me1, binder concentration: 10 nM",0.0189 ± 0.00082
same,peptide microarray binding signal,"[2]; peptide modifications: H3K14me3 H3K18me1, binder concentration: 100 nM",0.0235 ± 0.0053
same,peptide microarray binding signal,[3]; [19],0.0496 ± 0.0091
same,peptide microarray binding signal,[3]; [20],0.0252 ± 0.0028
same,peptide microarray binding signal,[4]; [19],0.0621 ± 0.0077
same,peptide microarray binding signal,[4]; [20],0.0203 ± 0.0028
TGGKAPRKQLATK [H3 11-23 T G G K A P R Kme Q L A T K],peptide microarray binding signal,"[1]; peptide modifications: H3K18me1, binder concentration: 50 nM",0.00433 ± 0.00015
same,peptide microarray binding signal,"[1]; peptide modifications: H3K18me1, binder concentration: 500 nM",0.0187 ± 0.00044
same,peptide microarray binding signal,"[2]; peptide modifications: H3K18me1, binder concentration: 10 nM",0.00979 ± 0.0017
same,peptide microarray binding signal,"[2]; peptide modifications: H3K18me1, binder concentration: 100 nM",0.0252 ± 0.0035
same,peptide microarray binding signal,[3]; [21],0.00217 ± 0.00021
same,peptide microarray binding signal,[3]; [22],0.00108 ± 1.9e-05
same,peptide microarray binding signal,[4]; [21],0.00293 ± 8.2e-05
same,peptide microarray binding signal,[4]; [22],0.00173 ± 6e-05
TGGKAPRKQLATK [H3 11-23 T G G Kme3 A P Rme2s K Q L A T K],peptide microarray binding signal,"[1]; peptide modifications: H3K14me3 H3R17me2s, binder concentration: 50 nM",0.0074 ± 0.0004
same,peptide microarray binding signal,"[1]; peptide modifications: H3K14me3 H3R17me2s, binder concentration: 500 nM",0.0114 ± 0.00062
same,peptide microarray binding signal,"[2]; peptide modifications: H3K14me3 H3R17me2s, binder concentration: 10 nM",0.0227 ± 0.00044
same,peptide microarray binding signal,"[2]; peptide modifications: H3K14me3 H3R17me2s, binder concentration: 100 nM",0.0342 ± 0.0024
same,peptide microarray binding signal,[3]; [23],0.0208 ± 0.0037
same,peptide microarray binding signal,[3]; [24],0.0151 ± 0.00082
same,peptide microarray binding signal,[4]; [23],0.021 ± 0.0014
same,peptide microarray binding signal,[4]; [24],0.0116 ± 0.00028
